Source: PubChem BioAssay (several laboratories)
GluA2 TARP mod = modulators of AMPA receptor GluA2-stargazin complexes; O88602+P19491; HEK293 GluA2+stargazin, membrane potential dye (FDSS), glutamate EC50; hits were called plate by plate, in both directions; calls only at 30 µM; hit rate 3.5% among 40,000; AID 1259245;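 active means any of four per-well response measures lying three or more SD from its plate-wide compound average, in either direction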
GIRK2 activator = GIRK2 channel activators by thallium flux; P48051; HEK293 GIRK2/NPY4 cells, thallium flux fluorescence; activation (% efficacy), % for hits at 75 µM; 34,000 tested, under 10 active; AID 1259324;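 active means primary screen hit, no activity in plain HEK293 cells, and in GIRK2-only cells above 5% efficacy rising with concentration; inactive means the rest, including fluorescent compounds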;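 further: efficacy is normalized control-subtracted fluorescence 15 s after thallium addition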
Target sequence (P48051 whole entry, looked up): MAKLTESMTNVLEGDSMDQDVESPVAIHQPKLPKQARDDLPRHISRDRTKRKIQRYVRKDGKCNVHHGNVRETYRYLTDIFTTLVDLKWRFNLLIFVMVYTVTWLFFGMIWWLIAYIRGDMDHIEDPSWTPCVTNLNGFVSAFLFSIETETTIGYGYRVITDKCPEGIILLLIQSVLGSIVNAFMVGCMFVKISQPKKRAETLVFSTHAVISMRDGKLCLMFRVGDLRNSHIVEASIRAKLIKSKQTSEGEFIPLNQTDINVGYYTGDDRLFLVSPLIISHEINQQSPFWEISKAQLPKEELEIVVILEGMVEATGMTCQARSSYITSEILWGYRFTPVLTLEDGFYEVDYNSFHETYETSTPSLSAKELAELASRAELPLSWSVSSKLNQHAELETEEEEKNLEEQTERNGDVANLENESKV
Active calls of the source: *; i = inactive; x = no result given; + = active, no number. Only a selection was taken, and hits are over-represented in it overall.

SMILES | GluA2 TARP mod | GIRK2 activator
Cc1ccc(S(=O)(=O)N(CC(O)CNCCC(=O)O)c2ccc(F)cc2)cc1 (configuration not stated) | i | i
O=C(Nc1ccc2cn[nH]c2c1)c1ccc2nc[nH]c2c1 | i | i
COc1ccc(C(=O)NNC(=O)c2cccn(Cc3ccc(Cl)c(Cl)c3)c2=O)cc1 | i | i
COc1ccc(OC)c(NC(=O)/C(C#N)=C/c2ccc(C(C)C)cc2)c1 | i | i
Cc1nc(C)c(C(=O)N2CCN(c3nc4c(C)c(C)ccc4s3)CC2)s1 | i | i
Cc1ccccc1CC(=O)NCCn1nc(-c2cccs2)ccc1=O | + | i
Cc1ccc(C)c(Sc2cc(N3CCC(C(=O)NCCN4CCCC4)CC3)ncn2)c1 | i | i
CCC(C)NC(=O)c1cc2cccc(OC)c2oc1=O (configuration not stated) | i | i
Cc1nc(N2CCCCC2)cc(N2CCN(C(=O)c3ncccn3)CC2)n1 | i | i
CCN(CC)c1ccc(NC(=O)c2csc3c2CCCC3)cc1 | i | x
CC(=O)Nc1ccc(S(=O)(=O)N2CCN(c3c(C)cccc3C)CC2)cc1 | i | x
CC(=O)Nc1cccc(NC(=O)C2CCN(c3ccc(-c4ccccc4C)nn3)CC2)c1 | i | i
Cc1cc(Br)c2nc(-c3ccncc3)oc(=O)c2c1 | + | i
NC(=O)c1cccc(NC(=O)c2ccoc2)c1 | i | i
COc1ccc(F)cc1S(=O)(=O)N1CCCCCC1 | i | x
CCCC(=O)N(CCN1CCOCC1)c1nc2cc(OC)ccc2s1 | + | i
COc1ccc(-c2cc(=O)n(CC(=O)N3CCC(Cc4ccccc4)CC3)cn2)cc1 | i | i
CCN(CC)CCn1c(C)cn2c3c(=O)n(CCc4ccccc4)c(=O)n(C)c3nc12 | + | i
O=C(c1ccc(F)cc1F)N1CCN(c2ccc3nnc(-c4ccco4)n3n2)CC1 | i | i
COc1cc(Br)c(/C=C/c2ccc3cccc(O)c3n2)cc1OC | i | x
Cc1nnsc1C(=O)N1CCC(CNC(=O)c2cccc(Cl)c2)CC1 | i | i
CSc1ccc(CC(=O)Nc2nc3ccc(Br)cc3s2)cc1 | i | x
C=CCNC(=O)Nc1nc(CSCC(=O)Nc2ccc(OC)cc2)cs1 | i | i
COc1ccc(C(CNC(=O)c2ccc3ccccc3c2)N2CCOCC2)cc1 (configuration not stated) | + | x
CN1CCN(NC(=O)C(=O)Nc2ccc(F)c(Cl)c2)CC1 | i | i
SMILES | GluA2 TARP mod | GIRK2 activator
COc1ccc(NC(=O)Cn2c(C)nc3c(sc4cccc(F)c43)c2=O)cc1Cl | i | i
COCCNC(=O)NCC1(c2cccs2)CC1 | + | i
CCc1ccc(OCCS(=O)(=O)NCCNC(=O)c2ccc(NC(C)=O)cc2)cc1 | i | x
Cc1cccc(C(=O)N2CCN(c3nc(C)cc(N4CCCCC4)n3)CC2)c1 | + | x
CCc1ccc(S(=O)(=O)N2CCN(c3ccccc3)CC2)cc1 | i | x
CC(Oc1ccccc1F)C(=O)NCCCn1nc(-c2ccco2)ccc1=O (configuration not stated) | + | i
CCOC(=O)c1ccccc1NC(=O)CSc1c(CC(C)C)cnc2c1c(=O)n(C)c(=O)n2C | + | x
COCCNC(=O)CCc1csc(NC(=O)c2ccc[nH]c2=O)n1 | + | i
CC(C)CCn1c(NCc2ccccc2)nc2c1c(=O)[nH]c(=O)n2C | i | i
COc1ccc(-c2c(NC(=O)c3ccco3)sc3ccccc3c2=O)cc1OC | + | i
O=C(c1ccc(S(=O)(=O)c2ccccc2)nc1)N1CCN(c2ccccc2)CC1 | i | i
CCOc1ccc2ccccc2c1C(=O)NCC1CCN(C(C)C)CC1 | x | i
COc1ccc(CNC(=O)c2sc(=S)n(Cc3ccco3)c2N)cc1 | i | i
CCOc1ccccc1NC(=O)CSc1nnnn1-c1ccccc1C(F)(F)F | i | i
O=C(Nc1cc(-c2ccccc2)nn1CCO)c1cccc(Cl)c1 | + | i
O=c1c2cc3c(cc2nc(SCc2nc(-c4cccs4)no2)n1Cc1ccco1)OCO3 | i | i
c1ccc(CNc2nc(N3CCOCC3)nc3ccccc23)cc1 | + | x
CCSc1ccccc1C(=O)N1CCN(c2ncnc3c2nnn3-c2ccc(C)cc2)CC1 | i | x
COc1ccc(C(=O)Nc2nnc(-c3ccc(Br)s3)o2)cc1OC | + | i
CCc1ccc(Oc2cc(N3CCC(C(=O)NCc4ccc(F)c(Cl)c4)CC3)ncn2)cc1 | + | i
O=C(Nc1cccc(C(F)(F)F)c1)C1CCCN(C(=O)Nc2cccs2)C1 (configuration not stated) | + | i
Cc1nc2c(c(=O)c3ccccc3n2C)c(=O)n1C1CCCCCC1 | + | x
O=C(c1cccs1)N1CCC(c2nnc(-c3ccc(F)cc3)o2)CC1 | i | i
CN(C)CCCNc1nc2ccc([N+](=O)[O-])cc2s1 | + | i
O=C(/C=C/c1cc2cc3c(cc2nc1Cl)OCO3)C1CC1 | + | x
SMILES | GluA2 TARP mod | GIRK2 activator
CC(C)CCN1C(=O)C(C)(C)COc2ccc(NC(=O)COc3ccccc3)cc21 | + | x
O=C(Nc1cc(-c2ccccc2)nn1CCO)c1ccc(Cl)s1 | + | i
CCOc1ccccc1NC(=O)Cn1cc(-c2ccccc2)c2ncn(CCOC)c(=O)c21 | i | i
CCOC(=O)N1CCC(c2nnc(-c3ccco3)s2)CC1 | i | i
O=C(NC(=S)Nc1ccc(S(=O)(=O)NC2CCCCC2)cc1)c1cccs1 | + | x
CC(C)(C)c1cc(NC(=O)C2COCC(=O)N2Cc2ccccc2)on1 (configuration not stated) | + | i
COc1ccc(-c2ccc(=O)n(CCNS(=O)(=O)c3ccc4c(c3)CCCC4)n2)cc1 | i | x
Cc1nnc(SCCn2c(N3CCOCC3)nc3c2c(=O)n(C)c(=O)n3C)s1 | + | x
COC(=O)c1ccc2c(=O)n(CC(=O)NC3CCCCCC3)c(=S)[nH]c2c1 | i | i
COc1ccc(N2CC(C)Cn3c2nc2c3c(=O)n(CC(C)C)c(=O)n2C)c(OC)c1 (configuration not stated) | i | x
CCOc1ccccc1-n1c(C)c(C)n2c3c(=O)n(CC)c(=O)n(C)c3nc12 | i | x
Cc1cc(C)n(CCN2CCN(C(=O)Nc3ccc(C)c(C)c3)CC2)n1 | i | i
O=C(/C=C/c1ccco1)NCC1CCN(Cc2ccsc2)CC1 | x | i
COc1cc(C(C)=O)ccc1OCC(=O)Nc1ccc(-c2cn3ccsc3n2)cc1 | i | i
O=C(COc1ccccc1C1CC(c2cccs2)=NN1C(=O)c1ccccc1)N1CCCC1 (configuration not stated) | i | x
